# Screening results deposited in PubChem BioAssay by National Center for Advancing Translational Sciences (NCATS).
# MCF10A rereplic – induces DNA re-replication in MCF 10a normal breast cells; MCF 10A DNA re-replication, Hoechst nuclear intensity, 48 h; AID 624296; hit rate 2.9% among 350,000; Potency, µM (highest dose often 46.1 µM), for the others: at the highest dose activity, positive = re-replication, most hits filed as activators; note: % of control where 0% means no effect; nearly all actives have a fitted effect of over 50% in size
# HT1080 IDH1KD tx – toxicity to HT-1080 IDH1 knockdown cells (counter line) | HT-1080 IDH1 knockdown viability, ATP luminescence, 48 h | Potency, µM (doses to about 46.1 µM), for inactives: at the top dose activity, negative = toxicity, most hits filed as cytotoxic | hit rate 2% among 360,000;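 note: 0% = DMSO wells and -100% = cell-free medium wells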
#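 CellTiter-Glo luminescence after 48 h compound exposure at 37 degrees C of IDH1-knockdown HT-1080 cells in 5% FBS RPMI. %Activity scaled between DMSO wells and cell-free media wells, with curves fitted and assigned curve classes.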
# SW480 rerep – induces DNA re-replication in SW480 colon adenocarcinoma cells | Potency, µM (titrated, usually from 46.1 µM), inactives show at the highest dose re-replication activation, usual class: activators | hit rate 1.8% among 340,000 | AID 624297 | SW480 DNA re-replication, Hoechst DNA content imaging, 48 h; note: % of control where 0% means no effect; nearly all actives have a fitted effect of over 55% in size
#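 Compounds, transferred as 23 nL by pin tool, were incubated with cells for 48 hr; DNA content per nucleus was then quantified by Hoechst staining and fluorescence plate imaging.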
# KB-3-1 cytotox – kills parental KB-3-1 adenocarcinoma cells | Potency, µM (doses to about 46.1 µM), hits mostly cytotoxic | AID 1347075 | hit rate 1.4% among 400,000 | KB-3-1 viability, CellTiter-Glo ATP luminescence, 72 h; note: % is set by controls: 0 for no effect and ±100 for the full control effect; nearly all actives have a fitted effect of over 60% in size
#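 Multi-concentration cytotoxicity screen in KB-3-1 cells grown in DMEM lacking phenol red with 10% FBS. After 72 h at 37 °C with compound, ATP-dependent luminescence was recorded.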
# HT1080-NT tox – kills 2HG-producing HT-1080-NT fibrosarcoma cells. AID 686970. hit rate 1.6% among 360,000. HT-1080-NT fibrosarcoma viability, CellTiter-Glo ATP luminescence, 48 h. Potency, µM (titrated, usually from 46.1 µM), for the others: at the top dose activity, negative = less viability, actives largely listed as cytotoxic;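 note: NT is the 2HG producing partner of a matched IDH1 knockdown line; 0% = DMSO-treated cells and -100% = media-only wells without cells; nearly all actives have a fitted effect of over 55% in size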
#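 A 48-hour cytotoxicity screen used HT-1080-NT cells plated 2 hours before compound delivery. ATP-based CellTiter-Glo luminescence measured viability, normalized to DMSO and no-cell controls.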
# KB-V1 MDR tox – KB-V1 MDR subline cytotoxicity. KB-V1 MDR cells viability, CellTiter-Glo, 72 h. Potency, µM (highest dose often 46.1 µM), hits mostly cytotoxic. hit rate 3.4% among 400,000. AID 1347076; note: % is set by controls: 0 for no effect and ±100 for the full control effect; nearly all actives have a fitted effect of over 60% in size
#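 Cytotoxicity toward P-gp-expressing KB-V1 cells was determined as loss of CellTiter-Glo luminescence after 72 h at 37 degrees C. Compounds were tested in quantitative HTS format across a concentration range, with curves fitted to normalized data.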
# An asterisk follows results filed as active; i = inactive; ? = inconclusive; · = no result given; [ ] = remark or other dose. In the library only some 7.9% were active in any assay of this set; here they are far more common. Calls come from the whole dose curve; as a rule, active = well fitted curve in the direction sought with a large enough effect; inconclusive = small, poorly fitted or top-dose-only effect, or another doubt; inactive = no such curve, though single readings can be large; an effect the other way counts as inactive or inconclusive. Potency is the fitted concentration of half-maximal effect.
SMILES,MCF10A rereplic,HT1080 IDH1KD tx,SW480 rerep,KB-3-1 cytotox,HT1080-NT tox,KB-V1 MDR tox
COc1ccc(S(=O)(=O)NCC2CCCN(Cc3ccccc3Cl)C2)cc1 (stereo unspecified),23µM*,-5%,-1%,i,-8%,i
COc1ccc(CN(CC(=O)NCC2CCCO2)C(=O)CNS(=O)(=O)c2ccccc2)cc1 (stereo unspecified),-7%,3%,-9%,i,5%,i
CN(C(=O)CN1CCN(c2cc(-c3ccc(-c4ccccc4)cc3)ncn2)CC1)c1ccccc1,·,13µM*,·,?,15µM*,i
CCOC(=O)c1c(NC(=O)/C=C/C(=O)O)sc(C)c1-c1ccc(C)c(C)c1,4.1µM*,?,13%,i,?,i
CCN(CC)S(=O)(=O)c1cc(C(=O)Nc2ccncc2)ccc1Cl,1%,-22%,-6%,21µM*,0%,16µM*
COc1ccc(CCNC(=O)C(C(=O)c2ccccc2)n2cc(Cl)ccc2=O)cc1OC (stereo unspecified),-3%,8%,4%,i,9%,16µM*
O=C(Nc1ccccc1)Nc1cccc(C(F)(F)F)c1,0%,-1%,0%,i,0%,i
COc1cc(/C=N/Nc2nncn2/N=C/c2ccc(O)c(OC)c2)ccc1O,-5%,15µM*,0%,i,21µM*,23µM*
O=C1NC(=O)/C(=C/c2ccccc2Oc2ccc(Cl)cc2)S1,?,-20%,1%,i,-1%,i
COc1ccc(CC(=O)NCC2CCCCC2)cc1OC,1%,-7%,5.8µM*,i,11%,i
O=S(=O)(NC1CC1)c1ccc(S(=O)(=O)N2CCN3CCCC3C2)cc1 (stereo unspecified),-8%,9%,0%,i,-1%,i
O=C(CSc1ccsc1[N+](=O)[O-])N1CCN(c2ccc(Cl)cc2)CC1,-1%,-1%,2%,i,5%,i
Cc1noc(C)c1S(=O)(=O)N(CC(=O)NC(C)c1ccccc1)c1ccc(C(C)C)cc1 (stereo unspecified),12%,-29%,?,i,-20%,i
CCS(=O)(=O)CCSc1nc2ccccc2o1,9%,-1%,0%,i,-5%,i
CC1CCN(S(=O)(=O)c2cc(C(=O)N3CCN(c4cccc(Cl)c4)CC3)n(C)c2)CC1,·,·,·,16µM*,·,i
COc1cccc(OC)c1C(=O)N1CCN(Cc2ccccc2C(F)(F)F)CC1,0%,-12%,1%,i,-17%,i
CC(=NNC1=NCCN1)c1cn(C2=NCCN2)nc1C,·,6%,·,i,16%,i
CCc1ccc(N2C(=O)C(Cl)=C(Nc3ccc(C(=O)N4CCCC4)cc3)C2=O)cc1,10µM*,-26%,?,i,-4%[9.24 µM],i
O=[N+]([O-])c1cc(/C=N/n2cnnc2)ccc1N1CCCC1,0%,5%,-169%,i,-3%,2.6µM*
CCc1ccc(CN2CCN(S(=O)(=O)Cc3ccccc3)CC2)cc1,26%,-19%,-2%,i,-18%,10µM*
COC(=O)/C=C/C(=O)Nc1cccc(C(F)(F)F)c1,23µM*,-11%,?,i,-3%,i
O=C(CN1CSCC1=O)N1CCN(S(=O)(=O)c2cccc(F)c2)CC1,2%,4%,-14%,i,6%,?
Cc1cccc(NC(=O)CSc2nc(C)c(CC(=O)c3ccc(Br)cc3)c(C)c2C#N)c1C,1µM*,?,4%,?,-13%,?
C=Cc1ccc(Cn2nc(-c3ccc(C)cc3)ccc2=O)cc1,?,-18%,16µM*,i,-22%,i
CC1=C(C(=O)OC2CCCCCC2)C(c2ccccc2Cl)CC(=O)N1 (stereo unspecified),·,·,·,i,·,i
SMILES,MCF10A rereplic,HT1080 IDH1KD tx,SW480 rerep,KB-3-1 cytotox,HT1080-NT tox,KB-V1 MDR tox
O=C(CN1C(=O)COc2ccccc21)N(Cc1ccccc1)Cc1ccccn1,-3%,2%,1%,i,3%,15µM*
CCOC(=O)C1=C(Nc2ccccc2)CC(C)(O)C(C(=O)OCC)C1c1ccc(Br)cc1 (stereo unspecified),5%,-11%,?,?,-1%,23µM*
O=C1C=C(c2cccs2)C[C@H](c2ccccc2)[C@H]1n1nnc([N+](=O)[O-])n1,?,2.9µM*,?,?,?,?
Cc1cc2c(cc1C)N(C(=O)CCl)CCN2C(=O)CCl,4.6µM*,?,3.7µM*,15µM*,?,7.3µM*
CC(C)Oc1ccc(CN2CCCC(CO)(Cc3ccc(F)cc3)C2)cc1 (stereo unspecified),5%,29µM*,?,i,?,i
COC(=O)c1ccccc1NC(=O)CN1CCN(c2ccccn2)CC1,-3%,3%,2%,i,0%,i
Cc1[nH]c2ccccc2c1/C=N/NC(=O)c1ccccc1,3%,-2%,1%,i,3%,i
N#Cc1cnn(-c2ccc([N+](=O)[O-])cc2[N+](=O)[O-])c1N,·,-29%,·,18µM*,-2%,?
CCOC(=O)c1c(C)c(C(=O)NCc2ccc(OC)cc2)c(C)n1C,-2%,1%,3%,i,-6%,i
C#CCN1C(C)=CC(=O)[C@@H](O)[C@H]1c1ccccc1Br,-9%,10%,-12%,i,10%,i
CCCn1c(NCc2cc(OC)ccc2OC)nc2ccccc21,1%,6%,5%,i,0%,4.1µM*
COc1ccc(-c2cc(C(F)(F)F)nc(N3CCCCC3)n2)cc1OC,?,12%,9%,i,25%,?
COc1ccc(S(=O)(=O)NC2CCCC2)cc1NC(C)=O,8%,10%,0%,i,-1%,i
COc1ccc(OC)c(/C=N/Nc2nncn2/N=C/c2cc(OC)ccc2OC)c1,23µM*,15µM*,?,21µM*,?,?
COc1ccccc1-c1ccc2c(c1)C(C)(Cc1ccc(Cl)c(Cl)c1)C(=O)N2 (stereo unspecified),·,23µM*,·,i,?,i
CC(=O)c1cc(-c2ccccc2)n(CCC(=O)Nc2ccc(C)cc2C)c1C,·,·,·,i,·,i
Cn1cnc2c(ncn2C2OC(CO)C(O)C2O)c1=S (stereo unspecified),12%,14%,-2%,i,20%,i
CC1=CC2=NC(=O)/C(=C/c3cccs3)C(=N)N2O1,5%,12%,-3%,i,-2%,i
COc1cc(NS(=O)(=O)c2cc(C(=O)N3CCN(C(C)=O)CC3)ccc2OC)cc(OC)c1,-1%,4%,-14%,i,11%,i
O=C(CSc1ccsc1[N+](=O)[O-])N1CCN(c2ccccc2)CC1,-1%,3%,-6%,5.8µM*,-3%,?
O=C(Nc1cccn2ncnc12)c1cccc(C(F)(F)F)c1,3%,2%,-11%,i,2%,i
CC1CCN(C(=O)CCc2nnc(-c3ccccc3)o2)CC1,-2%,16%,-4%,i,17%,i
